Compounds with a hit are over-represented: about 5.7% of the library has one in this group of screens.
BAZ2B inh – blocks human BAZ2B. Q9UIF8. AlphaScreen BAZ2B-H3K14Ac peptide displacement. Potency, µM (titrated, usually from 114 µM), without a hit: at the highest dose activity change, negative = inhibition, hits mostly inhibitors. actives 4.4% (n = 360,000). AID 504333; also: potency is read from the fitted curve at half-maximal effect; % is scaled to controls: 0 for no effect and ±100 for the full control effect; nearly all actives have a fitted effect of over 60% in size
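AlphaScreen displacement: compounds (up to 110uM) incubated 30 min at room temperature with a preformed 50 nM BAZ2B/50 nM biotinylated H3K14Ac peptide complex in PBS pH 7.4 with Tween-20. Donor and acceptor beads at 10 ug/mL final added, 20 min light-protected before reading.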
JMJD2A Tudor – inhibitors of human JMJD2A Tudor domain. O75164. AlphaScreen JMJD2A-Tudor / H3K4me3 peptide binding. Potency, µM (doses to about 114 µM), inactives show at the highest dose activity change, negative = inhibition, most hits filed as inhibitors. actives 4.4% (n = 390,000); also: potency is read from the fitted curve at half-maximal effect; % is scaled to controls: 0 for no effect and ±100 for the full control effect; nearly all actives have a fitted effect of over 50% in size
HP1b binding inh – blocks HP1-beta chromodomain binding to methylated histone tails. AID 540317. Potency, µM (highest dose often 114 µM), for the others: at the highest dose activity change, negative = inhibition, most hits filed as inhibitors. actives 0.56% (n = 390,000). AlphaScreen HP1-beta / biotin-H3K9me3 peptide binding. P83916; also: potency is read from the fitted curve at half-maximal effect; nearly all actives have a fitted effect of over 70% in size
Target sequence (P83916 whole entry, looked up): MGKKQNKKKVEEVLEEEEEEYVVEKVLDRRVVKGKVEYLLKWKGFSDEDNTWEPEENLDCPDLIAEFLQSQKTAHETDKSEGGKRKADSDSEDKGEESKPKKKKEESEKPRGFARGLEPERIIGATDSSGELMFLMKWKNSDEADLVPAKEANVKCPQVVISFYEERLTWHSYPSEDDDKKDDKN
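HP1-beta protein (50 nM final) preincubated 30 min at room temperature with biotinylated H3(1-18)K9me3 peptide (50 nM) in PBS pH 7.4, 0.01% Tween-20, then compound added for 30 min. AlphaScreen streptavidin donor/nickel chelate acceptor beads (10 ug/mL final), 30 min dark, luminescence read.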
PI5P4K alpha inh – inhibitors of human PI5P4K alpha | P48426 | PI5P4Kalpha enzyme, ADP-Glo luminescence, 60 min; hits give low values | max response, % | actives 1.2% (n = 330,000) | AID 652105; active = max response of -50% or lower; inconclusive = between -30% and -50%; inactive = -30% or higher; also: value at the top dose of about 77 µM; % is scaled to controls: 0 for no effect and ±100 for the full control effect
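Quantitative HTS of the MLSMR library against PI5P4Kalpha with substrate. ATP added last at 5 microM final; room temperature, 60 minutes. Remaining ATP depleted, ADP converted and read as luminescence.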
L3MBTL1 inh – blocks human L3MBTL1; Potency, µM (top dose mostly 57.1 µM), without a hit: at the top dose activity, negative = inhibition, most hits filed as inhibitors; AlphaScreen L3MBTL1–H3K9me1 peptide binding; actives 0.66% (n = 230,000); also: potency is read from the fitted curve at half-maximal effect; % is scaled to controls: 0 for no effect and ±100 for the full control effect; nearly all actives have a fitted effect of over 60% in size
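Displacement of a biotinylated histone H3(1-15) peptide monomethylated at Lys9 (75 nM) from L3MBTL1 (50 nM) was measured by AlphaScreen after a 30 min room-temperature compound incubation; cefsulodin titration served as intraplate control.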
JMJD2E inh – blocks human JMJD2E demethylase activity; actives 1.6% (n = 230,000); AID 2147; JMJD2E catalytic domain, FDH-coupled NADH fluorescence (FDH is formaldehyde dehydrogenase); Potency, µM (doses to about 57.1 µM), for inactives: at the highest dose activity change, negative = inhibition, hits mostly inhibitors; active = well fitted inhibition curve with a large enough effect, not every such curve was filed as active; inconclusive = small, poorly fitted or top-dose-only effect, or another doubt; inactive = no such curve, though single readings can be large or run the other way;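 also: potency is read from the fitted curve at half-maximal effect; 0% = wells with enzyme and -100% = buffer wells without enzyme; nearly all actives have a fitted effect of over 50% in size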
Target sequence (B2RXH2 1-337 limits assumed): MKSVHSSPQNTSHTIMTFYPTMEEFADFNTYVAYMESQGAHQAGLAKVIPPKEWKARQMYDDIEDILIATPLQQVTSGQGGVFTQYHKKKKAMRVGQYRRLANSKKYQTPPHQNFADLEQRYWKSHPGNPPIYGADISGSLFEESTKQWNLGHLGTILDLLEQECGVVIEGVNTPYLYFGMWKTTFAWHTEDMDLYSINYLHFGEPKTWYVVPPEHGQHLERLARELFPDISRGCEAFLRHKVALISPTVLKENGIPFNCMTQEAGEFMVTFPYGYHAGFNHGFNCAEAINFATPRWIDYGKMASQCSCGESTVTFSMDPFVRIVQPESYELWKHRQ
Numbers without * were called inactive; ? = inconclusive; . = not tested or not shown; [ ] = another dose, or the depositor's remark. Unless noted, calls follow the shape of the dose curve; as a rule, active = well fitted inhibition curve with a large enough effect; inconclusive = small, poorly fitted or top-dose-only effect; inactive = no such curve, though single readings can be large or run the other way.

SMILES	BAZ2B inh	JMJD2A Tudor	HP1b binding inh	PI5P4K alpha inh	L3MBTL1 inh	JMJD2E inh
COc1ccc(NC(=O)CSc2nnc(NC(=O)c3ccccc3C(=O)O)s2)cc1	-3%	50µM*	-6%	-28	0%	5%
Cc1cc(-c2n[nH]c(=S)n2/N=C/c2ccccc2[N+](=O)[O-])n[nH]1	?	3.5µM*	?	-15	6%	3%
CCN(CC)S(=O)(=O)c1ccc2c(c1)N(CC(=O)Nc1c(C)cc(C)cc1C)C(=O)CS2	2%	4%	39%	.	.	.
CCCn1c(CCC(=O)Nc2cc(C(=O)OC)cc(C(=O)OC)c2)nc2cccnc21	-6%	-7%	27%	.	.	.
Cc1cc(N2C(=O)C(O)=C(C(=O)c3ccc(C)o3)C2c2ccc([N+](=O)[O-])cc2)no1 (stereo unspecified)	-29%	-21%	16%	-9	.	.
O=C(CSc1cn(CCNC(=O)c2c(F)cccc2F)c2ccccc12)Nc1ccc2c(c1)OCCO2	-6%	1%	24%	.	.	.
COC(=O)c1sccc1S(=O)(=O)N1CCN(c2ccccc2OC)CC1	-2%	-16%	47%	.	.	.
COc1ccc(N2CCN(C(=O)c3cccc(Br)c3)CC2)c([N+](=O)[O-])c1	40µM*	22µM*	?	-16	-16%	0%
Cc1ccc(C(C)C)c(OCC(=O)N2CCOCC2)c1	4%	-4%	17%	0	.	0%
Cc1ccc(N2C(=O)c3ccccc3C2C(=O)c2ccc(C)c(C)c2O)cc1 (stereo unspecified)	-13%	50µM*	?	8	-6%	?
O=c1c2c([N+](=O)[O-])cc([N+](=O)[O-])cc2sn1Cc1ccccc1	3.5µM*	4.5µM*	?	-80*	.	.
COC(=O)c1ccc(/C=C/C(=O)c2ccc(OC)cc2)cc1	11%	100µM*	3%	.	-8%	5%
COC(=O)C1=C(C)N(CCCC(=O)O)C(=O)NC1c1ccc(C#N)cc1 (stereo unspecified)	.	-35%	8%	-63*	.	.
COCCNC(=O)Cn1nc(N2CCN(c3ccccc3OC)CC2)ccc1=O	2%	-1%	31%	.	.	.
COc1ccc(CN2CCN(c3ccccc3OC)CC2)c(OC)c1	?	20µM*	-33%	-1	-3%[2.29 µM]	.
C(=N\n1c2ccccc2c2ccccc21)/c1ccccc1	23%	-4%	44%	33	-11%	-6%
COc1cccc(NC(=O)NCCCN2CCN(c3ccc(F)cc3)CC2)c1	-30%	-28%	-14%	2	-6%	-2%
O=C(NC1CC(=O)N(c2ccccc2)C1)c1cc2ccccc2o1 (stereo unspecified)	4%	6%	24%	.	.	.
O=C(NCCN1CCC(n2c(=O)[nH]c3ccccc32)CC1)c1ccc(F)c(F)c1	.	.	.	-3	.	.
COc1ccc2[nH]c(C)c(CCNC(=S)Nc3cc(C)ccc3C)c2c1	2%	-21%	32%	-5	-2%	0%
Cc1cc(Nc2ccccc2)c2c([N+](=O)[O-])c(C)cc(C)c2n1	32µM*	25µM*	40µM*	19	?	1%
CC1=CC(c2ccc(Cl)cc2)n2nc(NC(=O)CCC(=O)O)nc2N1 (stereo unspecified)	50µM*	?	9%	-11	.	?
Nc1cccc2cc(S(=O)(=O)O)ccc12	.	50µM*	-8%[57 µM]	?	.	.
C#CCOCCOCCOCCNc1nc(N2CCN(C(=O)CCCCCCCCCCNC(=O)[C@H](CO)n3cc(CCCSC)nn3)CC2)nc(N2CCN(C(=O)CCCCCCCCCCNC(=O)[C@@H]([C@H](C)O)n3cc(C)nn3)CC2)n1	-30%	.	.	.	-2%	.
COc1ccc(-c2cc(C(F)(F)F)nc(SCC(=O)N3CCCCC3)n2)cc1OC	11%	7%	46%	.	.	.
SMILES	BAZ2B inh	JMJD2A Tudor	HP1b binding inh	PI5P4K alpha inh	L3MBTL1 inh	JMJD2E inh
O=C(c1cccc2nc3ccccc3nc12)N1CCOCC1	-9%	79µM*	-13%	-25	-2%	0%
CC(C)C[C@@H](CNCC(=O)[C@H](CC(C)C)NC(=O)c1[nH]cnc1C(=O)N[C@@H](C)CN)NC(=O)c1nc[nH]c1C(=O)N[C@@H](Cc1ccccc1)C(=O)O	.	-29%	35%	-1	.	.
CC(C)(C)c1ccc(C(=O)NNc2ccc(F)cc2F)cc1	-37%	89µM*	-2%	-4	6%	-7%
C[C@H](CO)N1C[C@H](C)[C@@H](CN(C)Cc2ccc(-c3ccccc3)cc2)Oc2c(NC(=O)Nc3ccc(C(F)(F)F)cc3)cccc2C1=O	.	-21%	28%	0	2%	.
CCN(C(=O)CSc1nc2ncccc2[nH]1)c1ccc(C(C)C)cc1	-3%	-12%	25%	.	.	.
CCOc1ccc(OCCC(=O)OCC(=O)Nc2ccc(N3CCOCC3)cc2)cc1	-30%	-24%	20%	4	.	.
CCC1=C/C(=C/c2sc3ccccc3[n+]2CC)CC(C)(C)C1	45µM*	13µM*	-1%	?	.	15%
CCOC(=O)c1sc2nc(SCC(=O)N(CC)CC)n(CCCN3CCCC3=O)c(=O)c2c1C	79µM*	-21%	36%	3	.	?
CCc1ccc(OCC(=O)N(Cc2ccc(OC)cc2)C2CCS(=O)(=O)C2)cc1 (stereo unspecified)	-4%	-7%	7%	.	.	.
COc1ccc(C=O)cc1COc1ccc(NC(C)=O)cc1	.	-23%	.	.	.	.
C/C=C\C=C/C(=O)Nc1cccc(C2=NOC3(C2)C[C@H](C(N)=O)N(C(=O)CC)C3)c1 (stereo partly specified)	0%	?	-39%	-4	.	8%
Cc1ccc(C2C(C#N)=C(N)Oc3n[nH]c(-c4cccs4)c32)cc1 (stereo unspecified)	17%	-7%	34%	?	-2%	7.1µM*
O=C(CN1CCCCCC1)N/N=C/c1cccs1	79µM*	3.2µM*	-28%	.	.	-25%
Cc1[nH]c2ccccc2c1CCO	6%	-5%	9%	2	-9%	2%
Cc1ccccc1C(=O)Nc1cccc(C(=O)OCc2cc(=O)n3ccsc3n2)c1	-9%	-9%	10%	.	.	.
CCCCCC(=O)Nc1cc(S(=O)(=O)O)cc2cc(S(=O)(=O)O)cc(O)c12	.	1.1µM*	1.4µM*	-86*	.	.
COc1ccc(CNC(=O)C(C)OC(=O)c2cccs2)cc1 (stereo unspecified)	1%	-8%	5%	-1	.	.
CC(NCc1ccco1)C(=O)N1CCc2ccccc2C1 (stereo unspecified)	56µM*	11µM*	?	.	4%[11.4 µM]	?
Cc1c(C(=O)N(C)C)sc2c1c(=O)n(-c1ccc(Cl)cc1)c(=O)n2Cc1ccccc1F	-7%	-6%	35%	.	.	.
O=C(NCc1ccco1)C1Cc2ccccc2CN1C(=O)c1ccco1 (stereo unspecified)	79µM*	?	-5%	?	-27%	0%
CCOC(=O)c1cnc2ccc(OCC)cc2c1N1CCN(c2cccc(Cl)c2)CC1	?	-26%	13%	.	.	.
CCN(CC)c1ccc(C=Nc2ccccc2)c(O)c1	-38%	-35%	?	-25	-4%	?
CC(=O)c1cccc(NC(=O)CSc2nc3c(=O)n(C)c(=O)n(C)c3n2C)c1	-2%	10%	40%	.	.	.
N/C(=N\OC(=O)c1ccc(Cl)cc1Cl)c1ccccn1	1%	-18%	18%	-11	11%	-42%

High-throughput results as filed in PubChem.
